Records with an inconclusive call do not appear. Values without a mark were called inactive. Calls of active or inactive are those of the source. Calls come from the whole dose curve; as a rule, active = well fitted activation curve with a large enough effect in the signal ratio in the repeat runs (not every such curve was filed as active); inconclusive = weak or mixed curves; inactive = flat fitted curve, though single readings scatter; the % refers to the signal ratio.
experiment: qHTS assay to identify small molecule agonists of H2AX (AID 1224845); settings: CHO-K1 phospho-H2AX Ser139 HTRF, 3 h; series mostly up to 154 µM; activation (H2AX phosphorylation): at the top concentration
Source text: National Center for Advancing Translational Sciences [NCATS]
NIH Chemical Genomics Center [NCGC]
U.S. Environmental Protection Agency [EPA]
National Institutes of Environmental Health Sciences [NIEHS]
National Toxicology Program [NTP]
U.S. Food and Drug Administration [FDA]
HTRF phospho-H2AX (Ser139) assay (Cisbio Bioassays, US) enables the quantitative detection of the histone variant H2AX when phosphorylated on serine 139. When double-stranded DNA breaks, either by ionizing radiation or endogenous physiological processes, H2AX becomes phosphorylated at Ser139. This phospho-Ser139 serves as a sensitive biomarker for the detection of such breaks, localizing the site of DNA repair. So, HTRF phospho-H2AX Ser139 is a pertinent assay to study genome stability, the cell cycle, DNA repair, and it serves as a biomarker for cancer, and to understand aging. Wild type CHO-K1 cells were used to identify the inducers of Phospho-H2AX Ser 139 from the Tox21 10K compound collections.
Tox21 Assay Protocol Summary:
The CHO-K1 cells suspended in culture medium containing 10% FBS were dispensed at 1000 cells/ 3 ul/well in 1536-well white wall/solid bottom plates (Greiner Bio-One North America, NC) using a Multidrop Combi (Thermo Fisher Scientific Inc., Waltham, MA). After the assay plates were incubated at 37C overnight, 23 nl of compounds at 15 concentrations (from 5-48 columns) or positive control (from 1 to 4 columns) were transferred to the assay plates using a Pintool station (Wako, San Diego, CA) into each well resulting in a final DMSO concentration of 0.76%. After 3hr incubation at 37C, 1 uL/well Supplemented Lysis buffer (diluted 100 fold blocking reagent in lysis buffer) (HTRF Phospho-H2A.X (S139) Assay kit from Cisbio US Inc., Bedford, MA) was added using a Flying Reagent Dispenser (FRD) (Aurora Discovery, CA). After 10sec spin at 1000 rpm in a plate centrifuge, the assay plates were incubated at room temperature for 30 min. Then followed by the addition of 1 uL/well detection buffer (containing a mixture of two antibodies, one labeled with cryptate, Anti pH2AX (S139)-K and another labeled with d2, Anti H2AX-d2) using FRD. After incubation at room temperature for 24 hr, the time resolved fluorescence at excitation 320 nm and emissions at 665 nm and 620 nm was measured using an Envision plate reader (PerkinElmer, Waltham, MA).
% is set by controls: 0 for no effect and ±100 for the full control effect.

Structure (SMILES)	Potency	activation (H2AX phosphorylation)
c1ccc2n[nH]nc2c1	inactive	–
O=C(Cl)c1cccc(C(=O)Cl)c1	inactive	–
CC(C)(O)CCC(C)(C)O	–	3.03%
Oc1ccc(Cl)cc1Cc1cc(Cl)ccc1O	inactive	–
Cc1c(O)cccc1C(=O)N[C@@H](CSc1ccccc1)[C@H](O)CN1C[C@H]2CCCC[C@H]2C[C@H]1C(=O)NC(C)(C)C	–	2.1% [at 70.9 µM]
Nc1nc(=S)c2[nH]cnc2[nH]1	–	-0.28% [at 70.9 µM]
CC1=C(C=O)C(C)(C)CC=C1	–	-5.46%
CC(C)C(=O)c1c(C(C)C)nn2ccccc12	–	-6.07% [at 70.9 µM]
CCN(CC)C(=O)Nc1ccc(OCC(O)CNC(C)(C)C)c(C(C)=O)c1 (stereo not given)	–	-2.48% [at 70.9 µM]
CC1COc2c(N3CCN(C)CC3)c(F)cc3c(=O)c(C(=O)O)cn1c23 (stereo not given)	–	0.389% [at 70.9 µM]
CCCCCCC(O)CCCCCCCCCCC(=O)O (stereo not given)	inactive	–
Cc1ccc(-c2cc(C(F)(F)F)nn2-c2ccc(S(N)(=O)=O)cc2)cc1	–	0.0316% [at 70.9 µM]
CCCCCC(=O)O[C@]1(C(C)=O)CC[C@H]2[C@@H]3CCC4=CC(=O)CC[C@]4(C)[C@H]3CC[C@@]21C	–	2.32% [at 70.9 µM]
CCC(C)(Oc1ccc(C2(c3ccc(OC(C)(CC)C(=O)O)cc3)CCCCC2)cc1)C(=O)O (stereo not given)	–	-1.48% [at 70.9 µM]
CC(C)(C)NC(=O)[C@@H]1CN(Cc2cccnc2)CCN1C[C@@H](O)C[C@@H](Cc1ccccc1)C(=O)N[C@H]1c2ccccc2C[C@H]1O	inactive	–
CCCNC(C)C(=O)Nc1ccccc1C (stereo not given)	–	-1.94% [at 70.9 µM]
C=C(C)C(=O)O	inactive	–
Nc1nc2ccccc2[nH]1	inactive	–
NC(N)=Nc1nc(CSCC/C(N)=N/S(N)(=O)=O)cs1	inactive	–
CC(C)(C)NCC(O)COc1ccccc1OCC1CCCO1 (stereo not given)	–	0.642% [at 70.9 µM]

Structure (SMILES)	Potency	activation (H2AX phosphorylation)
O=C1NCC2(CCN(CCc3ccccc3)CC2)O1	–	-3.63% [at 70.9 µM]
CC(=O)Nc1ccc(C(=O)CCl)cc1	–	0.545%
c1ccc2c(c1)-c1cccc3c1c-2cc1ccccc13	–	-1.48%
NC(Cc1ccc(Cl)cc1)C(=O)O (stereo not given)	–	-0.212% [at 0.582 µM]
Cc1ccnc2c1NC(=O)c1cccnc1N2C1CC1	inactive	–
CCCCC(CC)COC(=O)CC(C(=O)OCC(CC)CCCC)S(=O)(=O)O (stereo not given)	inactive	–
CC(C)(C)c1ccccc1	–	-1.53%
O=C(O)CP(=O)(O)O	–	-0.953% [at 70.9 µM]
CCCN[C@H]1CCc2nc(N)sc2C1	inactive	–
Oc1c(Cl)cc(Cl)c(Cl)c1Cc1c(O)c(Cl)cc(Cl)c1Cl	–	3.63% [at 70.9 µM]
CC(=O)N[C@@H](CS)C(=O)O	inactive	–
COc1ccc(Cc2cnc(N)nc2N)cc1OC	–	-1.9% [at 70.9 µM]
Cc1ccc(S(=O)(=O)Oc2ccc(N=Nc3ccc(-c4ccc(N=Nc5c(O)ccc6cc(S(=O)(=O)O)cc(S(=O)(=O)O)c56)c(C)c4)cc3C)cc2)cc1	–	0.754% [at 70.9 µM]
O=C(O)CCc1ccccc1	–	-0.59%
CCOC(=O)C(C)C(C)=O (stereo not given)	–	-1.85%
Cc1occc(=O)c1OC(=O)C(C)C	–	0.105%
CC1COC(=O)O1 (stereo not given)	inactive	–
CC(=O)OCCOCCOCCOC(C)=O	inactive	–
COC(=O)c1cccc(C(=O)OC)c1	inactive	–
CCc1ccc(C(c2ccc(CC)cc2)C(Cl)Cl)cc1	–	-0.962%

— PubChem BioAssay (Tox21)
